Assay [1] in a line: NCI Yeast Anticancer Drug Screen. Data for the rad50 strain (AID 155).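 Further: 0% = growth of vehicle-only cultures of the same strain.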 The note with it: S. cerevisiae rad50 strain growth inhibition, active compounds read high. The essentials: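 Compounds were tested on a yeast strain with an engineered DNA damage repair alteration; the reported value is growth inhibition normalised to vehicle treatment.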
Assay [2] in a line: NCI Yeast Anticancer Drug Screen. Data for the mec2-1 strain (AID 157). The following applies: S. cerevisiae mec2-1 strain, active compounds read high. In outline: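 Cells of the genetically defined mec2-1 yeast strain are incubated with test compound. Inhibition of growth is calculated against vehicle-treated controls.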
A short description of assay [3]: NCI Yeast Anticancer Drug Screen. Data for the sgs1 mgt1 strain (AID 161).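 Further: 0% = growth of cultures given vehicle only.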 The following applies: S. cerevisiae sgs1 mgt1 strain, active compounds read high. In outline: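 Genetically altered yeast, compound exposure, growth inhibition relative to vehicle.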
The nature of assay [4]: NCI Yeast Anticancer Drug Screen. Data for the cln2 rad14 strain (AID 165).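 Further: 0% = growth equal to vehicle treated cultures.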 The following applies: S. cerevisiae cln2 rad14 strain, active compounds read high. The essentials: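 The screen exposed genetically defined yeast (cln2 rad14) to test compounds and scored growth inhibition relative to vehicle-treated controls.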
The nature of assay [5]: NCI Yeast Anticancer Drug Screen. Data for the bub3 strain (AID 167). The note with it: S. cerevisiae bub3 mutant strain, active compounds read high. The essentials:
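Growth of a checkpoint-deficient yeast mutant is measured after compound exposure. Values represent inhibition relative to vehicle.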

The nature of assay [6]: NCI Yeast Anticancer Drug Screen. Data for the mlh1 rad18 strain (AID 175). The note with it: S. cerevisiae mlh1 rad18 strain growth inhibition, active compounds read high. In outline: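 Compound-treated yeast growth, normalised to vehicle controls. Strain bears defined DNA repair mutations.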
Where [7] appears, read: at 5.0 µM (retest, dose inferred, filed as 0.5).
Where [8] appears, read: at 50.0 µM (retest, dose inferred, filed as 5.0).

Each structure is given as a SMILES string. This is part of a sample that, as a whole, favours compounds with a hit. Of some 79,000 tested, about 15% had one in any assay. A number with no mark means an inactive call. Calls of active or inactive are those of the source. No stated cut-off is given here; in the data, active means growth inhibition above about 70%; inactive means the rest.

For `COc1ccc(C=O)cc1C[P+](c1ccccc1)(c1ccccc1)c1ccccc1`, the growth inhibition is 46% in assay [1] (setting [7]); 97% (active) in assay [1] (setting [8]); 98% (active) in assay [1] (at 50.0 µM); 38% in assay [2] (setting [7]); 99% (active) in assay [2] (setting [8]); 97.6% (active) in assay [2] (at 50.0 µM). Further, the growth inhibition in assay [3] (setting [7]) is 51%; in assay [3] (setting [8]), 99% (active); in assay [3] (at 50.0 µM) it was 98.4% (active); in assay [4] (setting [7]), 13%; in assay [4] (setting [8]), 94% (active); in assay [4] (at 50.0 µM), 98.3% (active). The growth inhibition in assay [5] (setting [7]) is 54%; in assay [5] (setting [8]), 98% (active); in assay [5] (at 50.0 µM) it was 97.5% (active); in assay [6] (setting [7]), 39%; in assay [6] (setting [8]) it was 94% (active); in assay [6] (at 50.0 µM) it was 97.9% (active).

Take `COc1ccc2cc(C(=O)CCCC(C)C(=O)O)ccc2c1` (configuration not stated): the growth inhibition was 0% in assay [1] (setting [7]); -9% in assay [1] (setting [8]); 74.6% (active) in assay [1] (at 50.0 µM); -9% in assay [2] (setting [7]); -11% in assay [2] (setting [8]); -7.85% in assay [2] (at 50.0 µM). Further, the growth inhibition is 0% in assay [3] (setting [7]); 38% in assay [3] (setting [8]); 2.85% in assay [3] (at 50.0 µM); -3% in assay [4] (setting [7]); -22% in assay [4] (setting [8]); -48% in assay [4] (at 50.0 µM). Further, the growth inhibition in assay [5] (setting [7]) was -4%; in assay [5] (setting [8]), -9%; in assay [5] (at 50.0 µM) it was 3.55%; in assay [6] (setting [7]), -12%; in assay [6] (setting [8]) it was -4%; in assay [6] (at 50.0 µM) it was 2.95%.

Take `CN(C)C(=S)SSSSC(=S)N(C)C`: the growth inhibition in assay [1] (setting [7]) is 96% (active); in assay [1] (setting [8]), 99% (active); in assay [1] (at 50.0 µM) it was 96.9% (active); in assay [2] (setting [7]), 98% (active); in assay [2] (setting [8]), 99% (active); in assay [2] (at 50.0 µM), 96.7% (active). Further, the growth inhibition is 98% (active) in assay [3] (setting [7]); 99% (active) in assay [3] (setting [8]); 98.3% (active) in assay [3] (at 50.0 µM); 65% in assay [4] (setting [7]); 99% (active) in assay [4] (setting [8]); 93.3% (active) in assay [4] (at 50.0 µM). For the same molecule, the growth inhibition in assay [5] (setting [7]) was 96% (active); in assay [5] (setting [8]), 99% (active); in assay [5] (at 50.0 µM), 96.8% (active); in assay [6] (setting [7]), 97% (active); in assay [6] (setting [8]), 99% (active); in assay [6] (at 50.0 µM), 97% (active).

With `COC(=O)N/N=C(\C)C(CN1CCOCC1)C(c1ccccc1)c1cc2ccccc2oc1=O` (configuration not stated), the growth inhibition in assay [1] (setting [7]) was 10%; in assay [1] (setting [8]), 57%; in assay [1] (at 50.0 µM), -0.75%; in assay [2] (setting [7]), -4%; in assay [2] (setting [8]) it was 56%; in assay [2] (at 50.0 µM) it was 7.15%. Besides, the growth inhibition was 14% in assay [3] (setting [7]); 64% in assay [3] (setting [8]); -5.55% in assay [3] (at 50.0 µM); 14% in assay [4] (setting [7]); 70% (active) in assay [4] (setting [8]); 10.9% in assay [4] (at 50.0 µM). Besides, the growth inhibition in assay [5] (setting [7]) was 21%; in assay [5] (setting [8]), 74% (active); in assay [5] (at 50.0 µM), 8.15%; in assay [6] (setting [7]), 7%; in assay [6] (setting [8]), 61%; in assay [6] (at 50.0 µM) it was 2.25%.

Turning to `O=C1C2C3C=CC(C3)C2C(=NS(=O)(=O)c2ccccc2)C2C3C=CC(C3)C12` (configuration not stated), the growth inhibition was -33% in assay [1] (setting [7]); 9% in assay [1] (setting [8]); 84.7% (active) in assay [1] (at 50.0 µM); -2% in assay [2] (setting [7]); 0% in assay [2] (setting [8]); 89.8% (active) in assay [2] (at 50.0 µM). Also, the growth inhibition in assay [3] (setting [7]) is 3%; in assay [3] (setting [8]), 14%; in assay [3] (at 50.0 µM) it was 91.4% (active); in assay [4] (setting [7]) it was -1%; in assay [4] (setting [8]), -3%; in assay [4] (at 50.0 µM), 22.1%. Besides, the growth inhibition in assay [5] (setting [7]) was -2%; in assay [5] (setting [8]), 4%; in assay [5] (at 50.0 µM), 53%; in assay [6] (setting [7]), 28%; in assay [6] (setting [8]), 12%; in assay [6] (at 50.0 µM), 72.5% (active).

As to `Nc1ccc2c(SCc3ccc([N+](=O)[O-])cc3)c3ccccc3nc2c1`, the growth inhibition in assay [1] (setting [7]) was 86% (active); in assay [1] (setting [8]) it was 84% (active); in assay [1] (at 50.0 µM), 73.5% (active); in assay [2] (setting [7]), 98% (active); in assay [2] (setting [8]), 94% (active); in assay [2] (at 50.0 µM) it was 87.7% (active). Also, the growth inhibition is 40% in assay [3] (setting [7]); 94% (active) in assay [3] (setting [8]); 88.8% (active) in assay [3] (at 50.0 µM); 90% (active) in assay [4] (setting [7]); 93% (active) in assay [4] (setting [8]); 84.5% (active) in assay [4] (at 50.0 µM). In addition, the growth inhibition is 97% (active) in assay [5] (setting [7]); 94% (active) in assay [5] (setting [8]); 84.2% (active) in assay [5] (at 50.0 µM); 96% (active) in assay [6] (setting [7]); 93% (active) in assay [6] (setting [8]); 83.9% (active) in assay [6] (at 50.0 µM).

Regarding `Oc1cc(O)cc(O)c1`, the growth inhibition is 10% in assay [1] (setting [7]); 76% (active) in assay [1] (setting [8]); 15.7% in assay [1] (at 50.0 µM); -2% in assay [2] (setting [7]); 18% in assay [2] (setting [8]); -4.05% in assay [2] (at 50.0 µM). In addition, the growth inhibition in assay [3] (setting [7]) is 0%; in assay [3] (setting [8]), 19%; in assay [3] (at 50.0 µM) it was 12.3%; in assay [4] (setting [7]), 5%; in assay [4] (setting [8]), 17%; in assay [4] (at 50.0 µM), 7.85%. Moreover, the growth inhibition in assay [5] (setting [7]) was -4%; in assay [5] (setting [8]) it was 6%; in assay [5] (at 50.0 µM), 69%; in assay [6] (setting [7]) it was -5%; in assay [6] (setting [8]), 16%; in assay [6] (at 50.0 µM) it was 23.3%.

Turning to `Oc1c(N(Cc2ccccc2)Cc2ccccc2)ccc2cccnc12`, the growth inhibition in assay [1] (setting [7]) was -2%; in assay [1] (setting [8]), 96% (active); in assay [1] (at 50.0 µM), 98.4% (active); in assay [2] (setting [7]), -15%; in assay [2] (setting [8]), 96% (active); in assay [2] (at 50.0 µM), 98.5% (active). Also, the growth inhibition in assay [3] (setting [7]) is -1%; in assay [3] (setting [8]) it was 97% (active); in assay [3] (at 50.0 µM) it was 98.6% (active); in assay [4] (setting [7]), -15%; in assay [4] (setting [8]) it was 95% (active); in assay [4] (at 50.0 µM), 96.2% (active). The growth inhibition in assay [5] (setting [7]) was -8%; in assay [5] (setting [8]), 97% (active); in assay [5] (at 50.0 µM) it was 98.8% (active); in assay [6] (setting [7]) it was 1%; in assay [6] (setting [8]), 96% (active); in assay [6] (at 50.0 µM), 98% (active).

`COC(=O)/C(Br)=C(\Br)c1ccccc1`: the growth inhibition in assay [1] (setting [7]) is 6%; in assay [1] (setting [8]), 13%; in assay [1] (at 50.0 µM) it was -11.4%; in assay [2] (setting [7]), 6%; in assay [2] (setting [8]), 6%; in assay [2] (at 50.0 µM), 24.1%. The growth inhibition in assay [3] (setting [7]) was 14%; in assay [3] (setting [8]), -6%; in assay [3] (at 50.0 µM), 36.7%; in assay [4] (setting [7]), 2%; in assay [4] (setting [8]), 6%; in assay [4] (at 50.0 µM) it was -18.6%. Besides, the growth inhibition was 0% in assay [5] (setting [7]); 21% in assay [5] (setting [8]); 52.8% in assay [5] (at 50.0 µM); 22% in assay [6] (setting [7]); 40% in assay [6] (setting [8]); 21.7% in assay [6] (at 50.0 µM).

These data come from PubChem BioAssay (NCI).
